Test results as given in PubChem BioAssay AID687021 (Broad Institute, 2013).
A number with no mark means an inactive call. Activity calls are given as the source filed them.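 How the source made its calls: active means compounds lowering luciferase light whose fitted half-effect concentration is at most twice the top tested dose; inconclusive means flat curve with 30 to 70% inhibition, or poor fit; inactive means the rest.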

experiment: luciferase signal loss, tTA control fusion, HeLa F-luc tTA cells, dry powder, counter-screen for HIV Env fusion inhibitor project, dose response (AID 687021); conditions: luciferase luminescence counterscreen; series mostly up to 35 µM; activity change, negative = inhibition: at the top concentration

Row | Compound | activity change, negative = inhibition [%] | outcome
1 | CCCC#Cc1ccc2c(c1)O[C@@H](CN(C)S(=O)(=O)c1cccc(F)c1)[C@@H](C)CN([C@H](C)CO)S2(=O)=O | 30.7 | 
2 | CC(C)(C)c1ccc(-c2noc(CCC(=O)NCC3CCCO3)n2)cc1 (configuration not stated) | 26.6 | 
3 | COc1ccc(-c2nn(C)c(=O)c3ccccc23)cc1NC(=O)Cn1nc(C)c2ccccc2c1=O |  | inactive
4 | CCCn1nc(C(=O)Nc2ccc3nc(N4CCOCC4)sc3c2)ccc1=O | 2.85 | 
5 | CCOc1ccc(S(=O)(=O)NCc2ccncc2)cc1Cl | 43.3 | 
6 | CCOc1ccc(S(=O)(=O)NCc2ccccc2)cc1 | 8.56 | 
7 | CCOc1ccc(C(=O)C2CCN(CC(=O)Nc3ccccc3N3CCOCC3)CC2)cc1 | 15.7 | 
